# Activity calls are given as the source filed them. Entries that show only a call come without a potency. Calls come from the whole dose curve; as a rule, active = well fitted curve in the direction sought with a large enough effect in the repeat runs; inconclusive = weak or mixed curves; inactive = flat fitted curve, though single readings scatter.
# Assay: qHTS assay to test for compound auto fluorescence at 460 nm (blue) in HEK293 cell free culture (AID 720681)
# Conditions: cell-free medium, autofluorescence 405/460 nm (blue); series mostly up to 91.3 µM
# Excerpt: U.S. Tox21 Program National Center for Advancing Translational Sciences [NCATS] NIH Chemical Genomics Center [NCGC] U.S. Environmental Protection Agency [EPA] National Institutes of Environmental Health Sciences [NIEHS] National Toxicology Program [NTP] U.S. Food and Drug Administration [FDA] Tox21 Assay Overview: Compound auto fluorescence often interferes with screening of the compound library against various biological targets and signaling pathways. Some of these compounds may have fluorophoric properties. Such properties may interfere with the assay outputs resulting in false positives and/or negatives. To decrease such complications and ensure the compound activities are relevant in terms of biological response, the Tox21 10K compound library was screened for auto fluorescence. From the fluorophores used as reporter signals in our screening assays, the auto fluorescence equivalencies of compounds against three fluorophores have been evaluated: Triamterene, Fluorescein and Rose Bengal sodium for blue, green and red fluorescence, respectively. The fluorescence intensities were measured using Excitation/Emission wavelengths at 405/460nm, 485/535nm and 540/590nm for blue, green and red labels, respectively. This assay includes the blue fluorescence data.
# Tox21 Assay Protocol Summary: 5 uL of culture medium (DMEM containing 10% FBS) per well was dispensed into black wall/clear bottom 1536-well plates using a Multidrop Combi Dispenser (ThermoFisher Scientific, Waltham, MA). After 23 nL compound or DMSO vehicle was transferred into assay plate by a pintool work station (Kalypsys, San Diego, CA), fluorescence intensities in the assay plates were measured by an Envision (PerkinElmer, Shelton, CT) plate reader using three labels for measuring blue, green and red fluorescence at […] 460, 535 and 590nm respectively.
row,SMILES,Potency
1,Clc1ccc(C(c2ccccc2Cl)C(Cl)(Cl)Cl)cc1 (stereo not given),inactive
2,Nc1ccccc1C(=O)OC/C=C/c1ccccc1,inactive
3,CSCCCN=C=S,inactive
4,ClC1=C(Cl)C2(Cl)C3C(Cl)C=CC3C1(Cl)C2(Cl)Cl (stereo not given),inactive
5,COc1cccc(C(=O)CCN[C@@H](C)[C@H](O)c2ccccc2)c1,inactive
6,CCCCOCN(C(=O)CCl)c1c(CC)cccc1CC,inactive
7,N#CNC#N,inactive
8,Nc1ccc(Cc2ccc(N)c(Cl)c2)cc1Cl,inactive
9,Fc1ccc(Oc2ccnc3cc(Cl)cc(Cl)c23)cc1,inactive
10,ClCc1ccc(Cl)cc1Cl,inactive
11,Cc1cc(C(C)(C)c2cc(C)c(O)c(C)c2)cc(C)c1O,inactive
12,Oc1ccc(C(=C(Cl)Cl)c2ccc(O)cc2)cc1,inactive
13,Oc1cc(Cl)c(Cl)c(Cl)c1,inactive
14,CC(=O)C(Cl)(Cl)Cl,inactive
15,CC(C)OC(=S)S,inactive
16,CCC[CH2][Sn]([CH2]CCC)([CH2]CCC)[O]C(=O)c1ccccc1,inactive
17,COc1cc(N)c(Cl)cc1C(=O)NC1CN2CCC1CC2 (stereo not given),inactive
18,C[C@]12Cc3nonc3C[C@@H]1CC[C@@H]1[C@@H]2CC[C@@]2(C)[C@H]1CC[C@]2(C)O,inactive
19,CC(=O)OC1(c2ccccc2)CCN(CCc2ccccc2)CC1,inactive
20,CC1(c2ccc(Oc3ccccc3)cc2)OC(=O)N(Nc2ccccc2)C1=O (stereo not given),inactive

row,SMILES,Potency
1,Fc1cccc(Cl)c1CCl,inactive
2,C1CCC2CCCCC2C1 (stereo not given),inactive
3,CC(Cc1ccc(C(C)(C)C)cc1)CN1C[C@@H](C)O[C@@H](C)C1 (stereo not given in full),inactive
4,CN(C)CCc1c[nH]c2ccc(O)cc12,inactive
5,Clc1ccc(C(Cl)(Cl)Cl)c(Cl)c1,inactive
6,CC(C)[C@H](C(=O)OC(C#N)c1cccc(Oc2ccccc2)c1)c1ccc(OC(F)F)cc1 (stereo not given in full),inactive
7,O=C/C(Cl)=C(/Cl)C(=O)O,inactive
8,CCOC(=O)OC1=C(c2cc(C)ccc2C)C(=O)NC12CCC(OC)CC2 (stereo not given),inactive
9,ClC1=C(Cl)[C@]2(Cl)[C@@H]3[C@@H]4C[C@@H]([C@H]5O[C@@H]45)[C@@H]3[C@@]1(Cl)C2(Cl)Cl,inactive
10,CN(C)C1CSSSC1,inactive
11,CC1(C)CN=C(NN=C(/C=C/c2ccc(C(F)(F)F)cc2)/C=C/c2ccc(C(F)(F)F)cc2)NC1,inactive
12,C[C@@H]1CC[C@@]2(OC1)O[C@H]1[C@@H](O)[C@H]3[C@@H]4CC[C@H]5C[C@@H](O[C@@H]6O[C@H](CO)[C@H](O[C@@H]7O[C@H](CO)[C@@H](O)[C@H](O[C@@H]8OC[C@@H](O)[C@H](O)[C@H]8O)[C@H]7O[C@@H]7O[C@H](CO)[C@@H](O)[C@H](O[C@@H]8O[C@H](CO)[C@@H](O)[C@H](O)[C@H]8O)[C@H]7O)[C@H](O)[C@H]6O)[C@H](O)C[C@]5(C)[C@H]4CC[C@]3(C)[C@H]1[C@@H]2C,inactive
13,CC(c1ccc(O)cc1)c1ccc(O)cc1,inactive
14,N#CC(Cl)Cl,inactive
15,O=C(Nc1ccc2[nH]ccc2c1)c1cc2cc(F)ccc2n1Cc1cccc(F)c1,inactive
16,CC(C)CCCCCOC(=O)c1ccccc1C(=O)OCCCCCC(C)C,inactive
17,[Cd+2].[Cl-].[Cl-],inactive
18,COc1ccc(OC)c(CC(C)N)c1 (stereo not given),inactive
19,CC[C@H](C)[C@H]1O[C@]2(C=C[C@@H]1C)C[C@@H]1C[C@@H](C/C=C(\C)[C@@H](O[C@H]3C[C@H](OC)[C@@H](O[C@H]4C[C@H](OC)[C@@H](O)[C@H](C)O4)[C@H](C)O3)[C@@H](C)/C=C/C=C3\CO[C@@H]4[C@H](O)C(C)=C[C@@H](C(=O)O1)[C@]34O)O2,inactive
20,O=C1NCN(c2ccccc2)C12CCN(CC1COc3ccccc3O1)CC2 (stereo not given),inactive

# Source: PubChem BioAssay (Tox21)
